# Measurements: PubChem BioAssay (NCI)
# Compounds without any hit were thinned out: in the full panel of roughly 79,000, 15% have a hit. Calls of active or inactive are those of the source. Rule as the data show it: active = growth inhibition above about 70%; inactive = the rest.
# Assay: NCI Yeast Anticancer Drug Screen. Data for the rad14 strain (AID 159);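 also: 0% = growth of vehicle-treated control cultures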
# Settings: S. cerevisiae rad14 strain growth inhibition; at 33.0 µM; stronger effect = higher value
# Procedure, shortened: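 Screen for anticancer potential: a yeast strain altered in DNA damage repair is grown with compound, and reduced growth is quantified against vehicle controls.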
row,SMILES,growth inhibition
1,C[N+](C)([O-])CCCNc1c2ccccc2nc2cccc([N+](=O)[O-])c12,96% (active)
2,O=C(c1cc(=O)c2ccc(O)cc2o1)c1ccc(Cl)cc1Cl,76% (active)
3,CCCNC(=O)OCc1c(COC(=O)NCCC)c(-c2ccc(Cl)c(Cl)c2)n2c1CCC2,54% (inactive)
4,O=C(Cc1ccccc1)NN1C(=O)C(Cl)C1c1cc(Br)cc(Br)c1O (centres undefined),93% (active)
5,CCOC(=O)C(Cc1c2ccccc2cc2ccccc12)(NC(C)=O)C(=O)OCC,-5% (inactive)
6,O=[N+]([O-])/C=C/c1cc2ccc3ccccc3c2[nH]1,88% (active)
7,Fc1ccc(Nc2ccc3ccccc3c2)cc1,55% (inactive)
8,O=S1(=O)CCC2=CC(C(F)(F)F)=CC(C(F)(F)F)=CN21,91% (active)
9,O=C(Cc1ccccc1)NNc1nc(NNC(=O)c2ccncc2)nc(Nc2ccc([N+](=O)[O-])cc2)n1,14% (inactive)
10,CCCCS/C(=C(/C#N)C(N)=O)c1cc2c([nH]1)CCCC2,-16% (inactive)
11,O=C(O)c1ccccc1C(=O)OC1CCc2ccccc2C1 (centres undefined),11% (inactive)
12,CCOC(=O)/C(=C\c1cccc(C)c1)C(C)=O,93% (active)
13,NC(=S)N/N=C1\c2ccccc2CCC1CCC1(O)CCc2ccccc2C1=O (centres undefined),82% (active)
14,Cc1cccc2c(Cl)c3cccc(C)c3nc12,13% (inactive)
15,CC(C)OC(=O)NNc1c(Cl)cc(Cl)cc1Cl,7% (inactive)
16,Nc1ccc2c(c1)C(=O)c1c(F)cccc1-2,27% (inactive)
17,N#CSCC1COc2ccccc2O1 (centres undefined),20% (inactive)
18,Cc1ccc(S(=O)(=O)NC(=O)C2C(=O)CC3(CCCCC3)CC2=O)cc1,82% (active)
19,CC1=NN(C(=O)c2ccccc2O)C(=O)/C1=C/c1ccco1,89% (active)
